Drawing on the supplement of paper PMC6555819, this text covers PBM binding z-score for 40 sequences.

The experiment concerns VDR:RXRa (NR concentration 270 nM, RXRa partner concentration 90 nM). Kind of experiment: PBM binding z-score (relative to random genomic background probes); higher = stronger binding; sequences stand for … in GC…GCGATTGACAGCGTAGAATGAAGG
As to the method: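 Protein-binding microarray (Agilent 4x180K custom design, double-stranded 60-nt probes: 5' GC cap, 34-nt variable region, 24-nt constant primer region; full probe sequence given). Purified or IVT nuclear receptor:RXRα heterodimers (3:1 NR:RXRα, mostly 270:90 nM) or homodimers were incubated for 1 h in PBS with 2% milk and no ligand, then detected with Alexa488 antibodies. Fluorescence from o1-orientation probes (~5 replicates averaged) was converted to z-scores against 500 random hg19 background probes. Variable regions are seed direct-repeat (DR0–DR5) sites, all their single-nucleotide variants and half-site ablations.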
ATCTCTAGGTAAAAGTTCCGTGAATCCCGAGGAT: the PBM binding z-score is -0.0559.

In turn, TGAATGAGGTTATAAGTTCAGGGAACGTTGCAAA registered a PBM binding z-score of 3.67.

CCTAGTTGATCAAGGTCACACACGCTATAGGTAC yielded a PBM binding z-score of 4.91.

With TAGCCTAGGTCATTAAGGGGCCAGTATAGAAAGC, the PBM binding z-score amounted to 2.52.

On to CCTACTTGGTCAAGGTCACACACGCTATAGGTAC, for which the PBM binding z-score is 3.97.

Regarding CCTACTGGGCCACGAAAGGTTATTGATTCAGTGA, the PBM binding z-score came to 0.818.

As for CAAACCAGGTCACCGGAAGGTCAAAGTCCGCATG, the PBM binding z-score worked out at 6.39.

GCGACTGGGGCAAAGCAGGTTAGCATAAGGTTGG registered a PBM binding z-score of -0.429.

Take ACTATTAGTTGACTTAGGTCAACCGATACGACGC: the PBM binding z-score came out at 2.42.

Consider CCTTACGGGTCACGAGGTTCTAGCACGACGAGCG, for which the PBM binding z-score came to 6.18.

The sequence ATGTGTAGGTTATCGGGTCATTCAGTTTGCGCAT gave a PBM binding z-score of 5.25.

The sequence TCGAGTAGGTTACCTATGGGGCATTCAGCTTTCT yielded a PBM binding z-score of -0.0814.

Sequence AGATGTAGGTTATCGGGTCATTCAGTTTGCGCAT returned a PBM binding z-score of 5.35.

Turning to ATATCTAGGTTACATCCGGGTCATTCAGGCTATG, the PBM binding z-score was 4.23.

For ATCTCTTGGTAACCAAGTTCAGTGAATGCCGAAC, the PBM binding z-score was determined as 2.38.

For GCTGCTACGTCAGGTTGGTCAGCTAACGGGTACG, the PBM binding z-score is -0.773.

In turn, ACTATGAGTTGACTTAGGGCAACCGATACGACGC returned a PBM binding z-score of 1.16.

For TCTTGTAGATCAACAGAAGGTTAAGAAAGATCGA, the PBM binding z-score is 0.765.

Turning to ATCTGTAGGTAAAGTTCAGTGAAAGATCGATAGA, the PBM binding z-score was 1.24.

The sequence CGTCCAAGGTCAGAGAGTTCAGTGAATGCCGAGT returned a PBM binding z-score of 7.65.

TCATATAGGTAAACAGATGAAAGTCCGTAAGTTA gave a PBM binding z-score of 1.17.

On to CCGACTGGGGCAAGGTAACCATAACGCACAGCCA, for which the PBM binding z-score is -0.466.

AATACAGGGTCACTAGGCCAGTGTAGGTACGAAT yielded a PBM binding z-score of 4.26.

Turning to TCTAGTTGGTCACGGAGGTCTCACACGACGGGTA, the PBM binding z-score is 1.65.

For TCTCGGAGGACACGAAAGGTCAGAGGTCGACATC, the PBM binding z-score is 4.52.

Turning to GCAGACAGGTGAAACGCAGGTAAGTCAGGGTGGC, the PBM binding z-score is -0.562.

On to TCTTGTAGATCAATAGCGGTTAAGAAAGTGCGCT, for which the PBM binding z-score turned out to be 0.46.

In turn, TTACCGAGGTGAGCTGAGGTCGTTGATCCAACTC returned a PBM binding z-score of 4.51.

Sequence CCTTACGGGTCACTCGAGGTTATAGCATCGGAGT gave a PBM binding z-score of 5.11.

CGTCCAAGGTCAAGGTCAGTGGAAGAGACTCGAA showed a PBM binding z-score of 4.89.

ATCTCTAGGTAACAAGTACAGTGAAAGAGAGGAC had a PBM binding z-score of 0.429.

Consider TTACCAAGGTGAGCTGTGGTCGTTGATCCAACTC, for which the PBM binding z-score is -0.311.

For GCGACTGGGGCAAAGCAGGTTAACATAAGGTTGG, the PBM binding z-score stood at 0.364.

Sequence CGCCCAAGGTCATAGGAGGTCAGTGAAGACAGAT came in with a PBM binding z-score of 6.21.

Turning to GGAATGAGGGCATTCGAGTTGATAGCATGGCGAT, the PBM binding z-score was 3.45.

As to TCATATAAGTAAAGGTGAAAGTCGAACGATATGA, the PBM binding z-score was 0.925.

Turning to TAGCCTGGGTCATTCAGGGGCCAGTATAGAAAGC, the PBM binding z-score amounted to 2.82.

Turning to GCTATTAGTTGAAAGGGCAACCGGATGATTCTCG, the PBM binding z-score came out at 0.47.

ACAATGAGGTTACCAAAGATCAGGGAAACGCTTG yielded a PBM binding z-score of 1.68.

Take CCTCAGAGGACAGAAGGTCAGAGCTGTCCGCTTT: the PBM binding z-score came to 1.07.
